Measured potencies and affinities stand elsewhere. Calls of active or inactive are those of the source. Unless noted, no cut-off is given here; in the data, nearly all actives have IC50 up to about 0.98 µM.
Biological target: Calcium-dependent protein kinase 1 (Plasmodium falciparum (isolate 3D7)) (UniProt P62344)
Test: PfCDPK1 kinase inhibitors, biochemical, TCAMS library (AID 1159585);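 note: inhibitors leave more ATP so luminescence rises with inhibition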
Conditions: recombinant PfCDPK1, Kinase-Glo ATP depletion luminescence

Chain of Calcium-dependent protein kinase 1 (Plasmodium falciparum (isolate 3D7)) (P62344 whole entry, looked up): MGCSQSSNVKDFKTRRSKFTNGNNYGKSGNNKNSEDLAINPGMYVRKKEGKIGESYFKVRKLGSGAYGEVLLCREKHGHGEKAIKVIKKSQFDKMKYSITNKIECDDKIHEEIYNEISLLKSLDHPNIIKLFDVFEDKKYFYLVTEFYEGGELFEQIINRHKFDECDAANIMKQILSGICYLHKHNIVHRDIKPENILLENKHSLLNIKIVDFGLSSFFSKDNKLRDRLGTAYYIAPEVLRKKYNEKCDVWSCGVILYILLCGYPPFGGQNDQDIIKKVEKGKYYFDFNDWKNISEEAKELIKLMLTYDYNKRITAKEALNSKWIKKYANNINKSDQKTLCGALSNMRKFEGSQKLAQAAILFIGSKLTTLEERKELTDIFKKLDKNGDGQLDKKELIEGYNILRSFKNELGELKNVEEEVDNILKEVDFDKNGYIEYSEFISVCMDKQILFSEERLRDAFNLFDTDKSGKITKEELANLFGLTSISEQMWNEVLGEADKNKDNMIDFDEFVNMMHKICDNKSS

outcome, inactive:
Cc1ccc2c(-c3ccc([N+](=O)[O-])o3)cc(C)nc2c1
COc1ccc2nc(C)cc(Nc3ccc(Cl)c(Cl)c3)c2c1
COc1cc(NCCCCCNc2cc(Cl)nc3ccccc23)nc2ccccc12
COc1ccc(CN2CCCC(Nc3ccc(F)c(F)c3)C2)c(O)c1 (stereo not given)
Cc1cc(N[C@@H](CC(C)C)C(=O)NCc2cccc(F)c2)nc(NCCc2ccccc2)n1
Cc1ccc(O)c(C(=O)c2cc(C(=O)Nc3ccccc3C)c(=O)n(-c3ccccc3C)c2)c1
COc1ccc2nc(C)cc(NN=Cc3cccc([N+](=O)[O-])c3)c2c1
C=CCOC(=O)N1CCC(CNCc2cccc(-c3cccc(-c4nc5c(C)cccc5[nH]4)c3)c2)C1 (stereo not given)
Cc1[nH]c(C)c(-c2ccc(OCc3cc(F)cc(F)c3)nc2)c(=O)c1Cl
COc1ccc(O)cc1/C=N/Nc1ccnc2cc(Cl)ccc12
Cc1cnc(NCC2CCCCC2)nc1N[C@@H](CC(C)C)C(=O)Nc1ccccc1
CN(C)CCN(C)Cc1ccc(-c2cccc(NC(=O)c3ccc(Cl)cc3)c2)cc1
C=CCn1c(Sc2ccc(C#N)c([N+](=O)[O-])c2)nnc1-c1cc(OC)cc(OC)c1
Cc1cccc2[nH]c(-c3cccc(-c4ccc(NC(=O)CC5NC(=O)c6ccccc65)cc4)c3)nc12 (stereo not given)
Fc1ccc2nc(-c3ccc(-c4ccc(CN5CCC(CCN6CCCCC6)CC5)cc4)cc3)[nH]c2c1
CC(C)Oc1cc2c(cc1NS(=O)(=O)c1ccc(-c3ccc(Cl)s3)cc1F)CCN(C)CC2
COc1cc2c(cc1C(F)(F)F)N(C(=O)Nc1cc(F)cc(-c3cncnc3)c1)CC2
Cc1cccc(C)c1CNc1ccnc2cc(Br)ccc12
CN1CCN(c2cc3c(cc2Br)CCN3C(=O)Nc2ccc(-c3cnc4ccccc4c3)cc2)CC1
COCCCNC(=O)[C@H]1CNCCN1C(=O)c1ccccc1
COc1ccc2nccc([C@@H](O)CN3CCC(NCc4ccc5c(c4)NC(=O)CS5)CC3)c2n1
O=C(/C=C/c1ccc(Cl)c(Cl)c1)NCCCCCN1CCCN(C(=O)Nc2ccc([N+](=O)[O-])cc2)CC1
CCn1ccc2c(N3CCCS3(=O)=O)cc(C(=O)N[C@@H](Cc3ccccc3)[C@H](O)CNC3CCCCC3)cc21
CC(=O)Nc1ccc(CN2CCCN(c3cc(NC(=O)c4cccc(C)c4)ccn3)CC2)cc1
CCN(CC)C(=NC(N)=NCCCCCCN=C(N)N=C(Nc1ccc(Cl)cc1)N(CC)CC)Nc1ccc(Cl)cc1
CCC(ON1C(N)=NC(N)=NC1(C)C)c1ccc(Cl)cc1 (stereo not given)
NC(N)=NN=Cc1cc2ccccc2c2ccccc12
COc1ccc(C=NNc2ccnc3cc(F)c(C)cc23)c2ccccc12
CC(CN(C)C)C(=O)Nc1cccc(-c2ccc(-c3nc4ccccc4[nH]3)cc2)c1 (stereo not given)
O=C(Nc1cccc(-c2csc(NC(=O)c3ccc4ccccc4c3)n2)c1)c1ccc2ccccc2c1
Clc1nc2ccccn2c1C=Cc1ccc2ccccc2n1
Cc1[nH]c(C)c(-c2ccc(Nc3ccc(C(F)(F)F)cn3)cc2)c(=O)c1Br
COc1cc(F)c2nccc([C@@H](O)CN3CCC(NCc4nc5c(F)cccc5[nH]4)CC3)c2c1
O=C(Nc1ccc(-c2cccc(-c3nc4ccc(F)cc4[nH]3)c2)cc1)Nc1ccc(F)c(F)c1F
COc1ccc(NC(=O)/C=C/c2cc(Br)ccc2F)cc1OCCN(C(C)C)C(C)C
C[C@@H]1CCC[C@H](C)N1C[C@@H](O)CNS(=O)(=O)c1cccc(C(F)(F)F)c1
Clc1ccc(Cc2nc3ccccc3[nH]2)cc1Cl
CCCCOc1c(CNCCCCCCNCc2ccc3ccccc3c2OCCCC)ccc2ccccc12
O=C(/C=C/c1ccccc1Cl)Nc1ccc(Br)c(OCCN2CCCCC2)c1
CC(C)Cc1nc(N)nc(N)c1-c1ccc(Cl)cc1

Biological target: Plasmodium falciparum protein kinase 6 (PK6, PF3D7_1337100) (UniProt Q8IDW1)
Sequence (Q8IDW1 1-305): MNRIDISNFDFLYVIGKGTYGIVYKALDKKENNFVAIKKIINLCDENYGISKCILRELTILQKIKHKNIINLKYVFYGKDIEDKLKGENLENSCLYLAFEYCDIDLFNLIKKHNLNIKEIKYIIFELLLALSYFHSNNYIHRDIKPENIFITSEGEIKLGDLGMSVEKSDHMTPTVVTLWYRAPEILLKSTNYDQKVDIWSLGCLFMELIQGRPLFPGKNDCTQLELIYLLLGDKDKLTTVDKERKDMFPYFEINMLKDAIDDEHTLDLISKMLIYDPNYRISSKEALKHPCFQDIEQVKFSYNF
Test: PfPK6 kinase inhibitors, biochemical, TCAMS library (AID 1159586; call rule not given here)
Conditions: recombinant PfPK6, Kinase-Glo ATP depletion luminescence

outcome, inactive:
Cc1ccc2c(-c3ccc([N+](=O)[O-])o3)cc(C)nc2c1
COc1ccc2nc(C)cc(Nc3ccc(Cl)c(Cl)c3)c2c1
COc1cc(NCCCCCNc2cc(Cl)nc3ccccc23)nc2ccccc12
COc1ccc(CN2CCCC(Nc3ccc(F)c(F)c3)C2)c(O)c1 (stereo not given)
Cc1cc(N[C@@H](CC(C)C)C(=O)NCc2cccc(F)c2)nc(NCCc2ccccc2)n1
Cc1ccc(O)c(C(=O)c2cc(C(=O)Nc3ccccc3C)c(=O)n(-c3ccccc3C)c2)c1
COc1ccc2nc(C)cc(NN=Cc3cccc([N+](=O)[O-])c3)c2c1
C=CCOC(=O)N1CCC(CNCc2cccc(-c3cccc(-c4nc5c(C)cccc5[nH]4)c3)c2)C1 (stereo not given)
Cc1[nH]c(C)c(-c2ccc(OCc3cc(F)cc(F)c3)nc2)c(=O)c1Cl
COc1ccc(O)cc1/C=N/Nc1ccnc2cc(Cl)ccc12
Cc1cnc(NCC2CCCCC2)nc1N[C@@H](CC(C)C)C(=O)Nc1ccccc1
CN(C)CCN(C)Cc1ccc(-c2cccc(NC(=O)c3ccc(Cl)cc3)c2)cc1
C=CCn1c(Sc2ccc(C#N)c([N+](=O)[O-])c2)nnc1-c1cc(OC)cc(OC)c1
Cc1cccc2[nH]c(-c3cccc(-c4ccc(NC(=O)CC5NC(=O)c6ccccc65)cc4)c3)nc12 (stereo not given)
Fc1ccc2nc(-c3ccc(-c4ccc(CN5CCC(CCN6CCCCC6)CC5)cc4)cc3)[nH]c2c1
CC(C)Oc1cc2c(cc1NS(=O)(=O)c1ccc(-c3ccc(Cl)s3)cc1F)CCN(C)CC2
COc1cc2c(cc1C(F)(F)F)N(C(=O)Nc1cc(F)cc(-c3cncnc3)c1)CC2
Cc1cccc(C)c1CNc1ccnc2cc(Br)ccc12
CN1CCN(c2cc3c(cc2Br)CCN3C(=O)Nc2ccc(-c3cnc4ccccc4c3)cc2)CC1
COCCCNC(=O)[C@H]1CNCCN1C(=O)c1ccccc1
COc1ccc2nccc([C@@H](O)CN3CCC(NCc4ccc5c(c4)NC(=O)CS5)CC3)c2n1
O=C(/C=C/c1ccc(Cl)c(Cl)c1)NCCCCCN1CCCN(C(=O)Nc2ccc([N+](=O)[O-])cc2)CC1
CCn1ccc2c(N3CCCS3(=O)=O)cc(C(=O)N[C@@H](Cc3ccccc3)[C@H](O)CNC3CCCCC3)cc21
CC(=O)Nc1ccc(CN2CCCN(c3cc(NC(=O)c4cccc(C)c4)ccn3)CC2)cc1
CCN(CC)C(=NC(N)=NCCCCCCN=C(N)N=C(Nc1ccc(Cl)cc1)N(CC)CC)Nc1ccc(Cl)cc1
CCC(ON1C(N)=NC(N)=NC1(C)C)c1ccc(Cl)cc1 (stereo not given)
NC(N)=NN=Cc1cc2ccccc2c2ccccc12
COc1ccc(C=NNc2ccnc3cc(F)c(C)cc23)c2ccccc12
CC(CN(C)C)C(=O)Nc1cccc(-c2ccc(-c3nc4ccccc4[nH]3)cc2)c1 (stereo not given)
O=C(Nc1cccc(-c2csc(NC(=O)c3ccc4ccccc4c3)n2)c1)c1ccc2ccccc2c1
Clc1nc2ccccn2c1C=Cc1ccc2ccccc2n1
Cc1[nH]c(C)c(-c2ccc(Nc3ccc(C(F)(F)F)cn3)cc2)c(=O)c1Br
COc1cc(F)c2nccc([C@@H](O)CN3CCC(NCc4nc5c(F)cccc5[nH]4)CC3)c2c1
O=C(Nc1ccc(-c2cccc(-c3nc4ccc(F)cc4[nH]3)c2)cc1)Nc1ccc(F)c(F)c1F
COc1ccc(NC(=O)/C=C/c2cc(Br)ccc2F)cc1OCCN(C(C)C)C(C)C
C[C@@H]1CCC[C@H](C)N1C[C@@H](O)CNS(=O)(=O)c1cccc(C(F)(F)F)c1
Clc1ccc(Cc2nc3ccccc3[nH]2)cc1Cl
CCCCOc1c(CNCCCCCCNCc2ccc3ccccc3c2OCCCC)ccc2ccccc12
O=C(/C=C/c1ccccc1Cl)Nc1ccc(Br)c(OCCN2CCCCC2)c1
CC(C)Cc1nc(N)nc(N)c1-c1ccc(Cl)cc1

Source: PubChem BioAssay
